From PubChem BioAssay
Calls of active or inactive are those of the source. How the calls were made is not given here.

test: hESC survival regulators, cell-based (AID 493140); settings: human embryonic stem cell survival screen; hits give high values;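 further: cells exposed to compounds for four days before counting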

SMILES | survival
CC1O[C@@H](OC2/C=C/C=C/C=C/C=C/C[C@@H](C)OC(=O)/C=C/[C@H]3O[C@@H]3C[C@H](O)C[C@]3(O)C[C@H](O)[C@@H](C(=O)O)[C@H](C2)O3)C(O)C(N)[C@@H]1O (some centres undefined) | 28.2 (inactive)
CO/N=C(/C(=O)N[C@@H]1C(=O)N2C(C(=O)[O-])=C(C[N+]3(C)CCCC3)CS[C@H]12)c1csc(N)n1 | 5.92 (inactive)
CCCCC/C=C\C[C@@H]1O[C@H]1C(O)/C=C\C/C=C\CCCC(=O)O (some centres undefined) | 86.8 (inactive)
C[C@@]1(OC(=O)/C=C\c2ccccc2)C[C@H](O)[C@@]2(O)C=CO[C@H](OC3OC(CO)C(O)C(O)C3O)C12 (some centres undefined) | 6.83 (inactive)
CC/C=C\C/C=C\C/C=C\C/C=C\C=C\C(O)CCCC(=O)O (centres undefined) | 128 (inactive)
O=C(O)CCCC/C=C\C[C@@H](O)/C=C/C=C/C=C\[C@@H](O)CCCC(=O)O | 96.1 (inactive)
CCCCCCCCC1OC1CCCCCCCC(=O)O (centres undefined) | 92.8 (inactive)
CCCCC/C=C\C/C=C\C/C=C\C=C\C1CCCC(=O)O1 (centres undefined) | 76.9 (inactive)
O=C(O)c1cc(NCc2cc(O)ccc2O)ccc1O | 90.2 (inactive)
